For 40 sequences, binding signal results are on record in PMC11006913.

Some targets named below: HOXD13 (Homo sapiens, UniProt P35453 263-343, T313A); HOXC9 (Homo sapiens, UniProt P31274 178-260, R222W); HESX1 (Homo sapiens, UniProt Q9UBX0 95-180, F115L); MSX2 (Homo sapiens, UniProt P35548 130-214, F161Y).
Holding throughout (test): PBM; 200 nM protein, PBS
Common to all, as to conditions: dsDNA, one strand shown

Test [1] addresses NKX3-2 (Homo sapiens, UniProt P78367 192-278, P234S).
The target in test [2] is NKX3-2 (Homo sapiens, UniProt P78367 192-278).
Another test addresses T1, NKX2-6 (Homo sapiens, UniProt A6NCS4 118-204, F151L).
T1 sequence: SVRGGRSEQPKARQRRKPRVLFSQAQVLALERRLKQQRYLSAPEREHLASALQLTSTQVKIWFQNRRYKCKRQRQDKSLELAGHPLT

The target of the next test is T2, PAX4 (Homo sapiens, UniProt O43316 9-242, R227W).
T2 sequence: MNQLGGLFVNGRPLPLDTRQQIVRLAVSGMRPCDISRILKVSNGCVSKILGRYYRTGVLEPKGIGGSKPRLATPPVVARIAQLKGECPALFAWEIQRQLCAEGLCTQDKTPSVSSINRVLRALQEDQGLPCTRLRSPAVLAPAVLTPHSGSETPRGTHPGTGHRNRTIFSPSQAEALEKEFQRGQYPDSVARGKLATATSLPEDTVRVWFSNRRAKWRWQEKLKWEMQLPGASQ

HOXD13, sequence (P35453 263-343 T313A): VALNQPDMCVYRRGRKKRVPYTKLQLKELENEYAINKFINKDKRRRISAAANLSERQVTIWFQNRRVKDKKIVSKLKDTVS
NKX3-2 (Homo sapiens, UniProt P78367 192-278, P234S), sequence (P78367 192-278 P234S): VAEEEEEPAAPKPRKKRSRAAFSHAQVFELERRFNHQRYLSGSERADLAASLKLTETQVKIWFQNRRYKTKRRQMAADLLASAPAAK
NKX3-2 (Homo sapiens, UniProt P78367 192-278), sequence (P78367 192-278): as the sequence (P78367 192-278 P234S) above, with S43P counted along it
HOXC9, sequence (P31274 178-260 R222W): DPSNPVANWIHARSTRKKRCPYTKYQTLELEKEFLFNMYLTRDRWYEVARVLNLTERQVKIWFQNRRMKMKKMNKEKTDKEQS
HESX1, sequence (Q9UBX0 95-180 F115L): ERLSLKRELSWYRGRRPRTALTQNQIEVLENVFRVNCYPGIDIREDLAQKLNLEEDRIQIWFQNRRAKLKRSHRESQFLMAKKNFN
MSX2, sequence (P35548 130-214 F161Y): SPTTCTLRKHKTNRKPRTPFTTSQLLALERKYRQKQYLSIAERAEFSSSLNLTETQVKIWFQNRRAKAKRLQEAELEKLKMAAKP

Turning to CTGTAAAA, in the test with HOXD13, the binding signal is 11.6 upbm affinity estimate (log intensity, higher = more binding, comparable within an allelic series). With GTTTACAA, the binding signal with HOXD13 is 11.6 upbm affinity estimate (log intensity, higher = more binding, comparable within an allelic series). Turning to CCAGGCAA, the binding signal with NKX3-2 [1] is 10.7 upbm affinity estimate (log intensity, higher = more binding, comparable within an allelic series); in the test with NKX3-2 [2] it was 10.6 upbm affinity estimate (log intensity, higher = more binding, comparable within an allelic series). On to ACTTAAGG, for which the binding signal with NKX2-6 was 10.6 upbm affinity estimate (log intensity, higher = more binding, comparable within an allelic series). With CTAAAGGC, the binding signal was 10.5 upbm affinity estimate (log intensity, higher = more binding, comparable within an allelic series) with NKX3-2 [1] and 10.6 upbm affinity estimate (log intensity, higher = more binding, comparable within an allelic series) with NKX3-2 [2]. Regarding ACGATCGA, the binding signal with NKX3-2 [1] is 10.7 upbm affinity estimate (log intensity, higher = more binding, comparable within an allelic series); in the test with NKX3-2 [2] it was 10.7 upbm affinity estimate (log intensity, higher = more binding, comparable within an allelic series). As to AATAAATT, the binding signal in the test with HOXC9 is 11.1 upbm affinity estimate (log intensity, higher = more binding, comparable within an allelic series). For CTTATTAA, in the test with HESX1, the binding signal was 7.74 upbm affinity estimate (log intensity, higher = more binding, comparable within an allelic series). Turning to AAACACTT, the binding signal with NKX2-6 was 10.9 upbm affinity estimate (log intensity, higher = more binding, comparable within an allelic series). Still for that read-out and setting: the figure for AAGTGTTC is 10.8 upbm affinity estimate (log intensity, higher = more binding, comparable within an allelic series). With CGAAGTGC, in the test with NKX3-2 [1], the binding signal is 12.5 upbm affinity estimate (log intensity, higher = more binding, comparable within an allelic series). With AAGGAGTG, the binding signal with NKX3-2 [1] is 11.9 upbm affinity estimate (log intensity, higher = more binding, comparable within an allelic series); with NKX3-2 [2] it was 12 upbm affinity estimate (log intensity, higher = more binding, comparable within an allelic series).

Consider ATAAAAAA, for which, in the test with HOXC9, the binding signal was 11.1 upbm affinity estimate (log intensity, higher = more binding, comparable within an allelic series). Turning to CAAGTGTC, in the test with NKX2-6, the binding signal was 10.6 upbm affinity estimate (log intensity, higher = more binding, comparable within an allelic series). For the sequence AAAAGGGT, the binding signal is 11.5 upbm affinity estimate (log intensity, higher = more binding, comparable within an allelic series) with NKX3-2 [1] and 11.6 upbm affinity estimate (log intensity, higher = more binding, comparable within an allelic series) with NKX3-2 [2].

On to CGACCTAG, for which the binding signal with NKX3-2 [1] was 10.6 upbm affinity estimate (log intensity, higher = more binding, comparable within an allelic series); with NKX3-2 [2] it was 10.6 upbm affinity estimate (log intensity, higher = more binding, comparable within an allelic series).

Take AAGTGCTA: the binding signal in the test with NKX2-6 was 10.6 upbm affinity estimate (log intensity, higher = more binding, comparable within an allelic series).

Consider ATTAAAAA, for which the binding signal with HOXC9 is 11 upbm affinity estimate (log intensity, higher = more binding, comparable within an allelic series). As for AATTACAA, the binding signal with MSX2 is 12.9 upbm affinity estimate (log intensity, higher = more binding, comparable within an allelic series). Take CATATTAG: the binding signal with PAX4 is 10.9 upbm affinity estimate (log intensity, higher = more binding, comparable within an allelic series). Turning to AGCCGCGC, the binding signal in the test with NKX3-2 [1] is 10.5 upbm affinity estimate (log intensity, higher = more binding, comparable within an allelic series); with NKX3-2 [2] it was 10.5 upbm affinity estimate (log intensity, higher = more binding, comparable within an allelic series). On to CGGGTCGA, for which the binding signal is 10.6 upbm affinity estimate (log intensity, higher = more binding, comparable within an allelic series) in the test with NKX3-2 [1] and 10.6 upbm affinity estimate (log intensity, higher = more binding, comparable within an allelic series) with NKX3-2 [2]. As to AAGTAGGT, the binding signal with NKX3-2 [1] is 11.7 upbm affinity estimate (log intensity, higher = more binding, comparable within an allelic series); with NKX3-2 [2] it was 11.8 upbm affinity estimate (log intensity, higher = more binding, comparable within an allelic series). For the sequence ACACTTAC, the binding signal with NKX2-6 is 10.6 upbm affinity estimate (log intensity, higher = more binding, comparable within an allelic series); with NKX3-2 [1], 12.5 upbm affinity estimate (log intensity, higher = more binding, comparable within an allelic series).

As for ACTATTAA, the binding signal with HOXD13 is 11.6 upbm affinity estimate (log intensity, higher = more binding, comparable within an allelic series). With AGGCGCCG, the binding signal with NKX3-2 [1] is 10.5 upbm affinity estimate (log intensity, higher = more binding, comparable within an allelic series); with NKX3-2 [2] it was 10.5 upbm affinity estimate (log intensity, higher = more binding, comparable within an allelic series). As for GAGACCGC, the binding signal with NKX3-2 [1] was 10.7 upbm affinity estimate (log intensity, higher = more binding, comparable within an allelic series); with NKX3-2 [2], 10.7 upbm affinity estimate (log intensity, higher = more binding, comparable within an allelic series).

With AAGTGTCT, the binding signal with NKX2-6 was 10.6 upbm affinity estimate (log intensity, higher = more binding, comparable within an allelic series). On to CAGGTAGC, for which the binding signal is 10.7 upbm affinity estimate (log intensity, higher = more binding, comparable within an allelic series) in the test with NKX3-2 [1] and 10.7 upbm affinity estimate (log intensity, higher = more binding, comparable within an allelic series) in the test with NKX3-2 [2]. With ATTATTAG, the binding signal with PAX4 is 10.9 upbm affinity estimate (log intensity, higher = more binding, comparable within an allelic series). CGGTGAGC: the binding signal is 10.6 upbm affinity estimate (log intensity, higher = more binding, comparable within an allelic series) with NKX3-2 [1] and 10.7 upbm affinity estimate (log intensity, higher = more binding, comparable within an allelic series) with NKX3-2 [2]. Turning to CGGGCAGC, the binding signal is 10.6 upbm affinity estimate (log intensity, higher = more binding, comparable within an allelic series) with NKX3-2 [1] and 10.5 upbm affinity estimate (log intensity, higher = more binding, comparable within an allelic series) in the test with NKX3-2 [2]. Take CCACTTCG: the binding signal was 12.8 upbm affinity estimate (log intensity, higher = more binding, comparable within an allelic series) with NKX3-2 [1] and 12.9 upbm affinity estimate (log intensity, higher = more binding, comparable within an allelic series) with NKX3-2 [2]. Consider CGCGGCCG, for which the binding signal is 10.2 upbm affinity estimate (log intensity, higher = more binding, comparable within an allelic series) in the test with NKX3-2 [1] and 10.2 upbm affinity estimate (log intensity, higher = more binding, comparable within an allelic series) with NKX3-2 [2]. For the sequence CACGGACC, the binding signal in the test with NKX3-2 [1] is 10.6 upbm affinity estimate (log intensity, higher = more binding, comparable within an allelic series); with NKX3-2 [2] it was 10.6 upbm affinity estimate (log intensity, higher = more binding, comparable within an allelic series).

As to ACAAGTGT, the binding signal with NKX2-6 was 10.6 upbm affinity estimate (log intensity, higher = more binding, comparable within an allelic series). Still for that read-out and setting: the figure for AACACTTG is 10.8 upbm affinity estimate (log intensity, higher = more binding, comparable within an allelic series).

ATAAAATC: the binding signal with HOXC9 was 11.1 upbm affinity estimate (log intensity, higher = more binding, comparable within an allelic series). Consider AAATTATT, for which, in the test with HESX1, the binding signal was 7.73 upbm affinity estimate (log intensity, higher = more binding, comparable within an allelic series).

With CCTGCCCG, the binding signal is 10.7 upbm affinity estimate (log intensity, higher = more binding, comparable within an allelic series) with NKX3-2 [1] and 10.7 upbm affinity estimate (log intensity, higher = more binding, comparable within an allelic series) with NKX3-2 [2].
